Data from PubChem BioAssay (NCI).
The panel holds about 83,000 compounds, 20% with a hit somewhere; the sample as a whole holds those more often.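 Growth was measured after 48 h exposure to one concentration of compound in 96-well plates. Values under 10 count as active.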 A number with no mark means an inactive call. Active and inactive are the calls of the source.

What was measured:
Assay in all cases: NCI-60 one-dose screen, 48 h (100 = growth as untreated, 0 = no growth, -100 = all killed)
Details in all cases: 10 µM unless noted
[1] = system: HCT-15 colon
[2] = system: HT29 colon
[3] = system: SNB-75 CNS
[4] = system: SNB-19 CNS
[5] = system: U251 CNS
[6] = system: PC-3 prostate
[7] = system: SK-MEL-5 melanoma
[8] = system: UACC-62 melanoma
[9] = system: LOX IMVI melanoma
[10] = system: SK-MEL-28 melanoma
[11] = system: SK-MEL-2 melanoma
[12] = system: SN12C renal
[13] = system: UO-31 renal
[14] = system: TK-10 renal
[15] = system: ACHN renal
[16] = system: A498 renal
[17] = system: CCRF-CEM leukemia
[18] = system: MOLT-4 leukemia
[19] = system: CAKI-1 renal

Row | SMILES | growth [1] | growth [2] | growth [3] | growth [4] | growth [5] | growth [6] | growth [7] | growth [8] | growth [9] | growth [10] | growth [11] | growth [12] | growth [13] | growth [14] | growth [15] | growth [16] | growth [17] | growth [18] | growth [19]
1 | O=C(Nc1ccc(OCc2nnc(-c3ccc(Cl)cc3)o2)c(F)c1)Nc1ccc(Cl)c(Cl)c1 | 48.4% | 32.8% | 6.81% (active) | 71.8% | 46.8% | 44.4% | 75.6% | 60.9% | 24.5% | 61.5% | 81.5% | 90.9% | 56.3% | 77.5% | 3.37% (active) | 67.9% | 51.7% | 45.2% | –
2 | Cc1nc(Nc2cccnc2)sc1C(=O)/C=C/c1ccc(F)cc1 | 20.4% | 8.45% (active) | 2.4% (active) | 18.9% | 12.9% | 27.6% | 67.6% | 46.3% | 8.41% (active) | 87.6% | 92.4% | 5.77% (active) | 29.9% | 54% | 38.7% | – | 1.27% (active) | 81.7% | 46.2%
3 | O=C(CNc1c(Cl)cccc1Cl)Nc1ccc(-c2nc3ccccc3s2)cc1 | 2.42% (active) | 69.8% | 59.2% | 73.9% | 27.7% | 85.9% | 21.2% | 35.1% | -49.3% (active) | 104% | 84.8% | 48% | 73.7% | 106% | 42.3% | – | 2.24% (active) | 5.63% (active) | 28.8%
4 | O=C(NNC(=S)Nc1ccccc1)c1ccccn1 | 22.8% | 57.2% | 67.5% | 52.2% | 20.4% | 34.4% | 13.8% | 5% (active) | 25.9% | 46% | 85.6% | 43.7% | 19.8% | 50.2% | 16.4% | – | 18.8% | 13.8% | 5.93% (active)
5 | COc1cccc(-c2nc3sccn3c2-c2ccnc(NCCNS(=O)(=O)c3ccccc3)n2)c1 | 42.9% | 34% | 79.8% | 97.3% | 71.9% | 69.2% | 28.2% | 32.5% | 48% | 66.4% | 77.1% | 67.9% | 37.7% | 83% | 44.3% | – | 42.6% | 43.2% | 53.1%
6 | COc1cccc(-c2nc3sccn3c2-c2ccnc(NCCCNS(=O)(=O)c3ccc(F)cc3)n2)c1 | 18.1% | 26.7% | 66.8% | 78.4% | 49.6% | 47.7% | 7.26% (active) | 6.83% (active) | 14.4% | 38.1% | 40.8% | 36.8% | 12.5% | 66.2% | 21.8% | – | 24.6% | 23.2% | 30.9%
7 | COc1ccc(S(=O)(=O)NCCNc2nccc(-c3c(-c4ccccc4)nc4sccn34)n2)cc1 | 19.4% | 25.4% | 21.8% | 39.3% | 32.7% | 23.1% | -80% (active) | 24.8% | 18.8% | 31.3% | 2.98% (active) | 27.5% | 18.6% | 47% | 10.3% | – | 22.8% | 5.16% (active) | 18.3%
8 | COc1ccc(C(=O)/C=C/c2cc(C(=O)c3cc(OC)c(OC)c(OC)c3)ccc2OC)cc1 | 29.2% | 27.7% | 66.7% | 53.6% | 52.4% | 44.5% | 54.4% | 33.1% | 27.4% | 35.1% | 60.8% | 68.8% | 53.7% | 107% | 41% | 93.1% | 5.61% (active) | 10.5% | –
9 | CC(C)(C)OC(=O)N[C@@H](Cc1ccccc1)C(=O)N(Cc1ccccc1)C1(C(=O)NCc2ccccc2)CCN(Cc2ccccc2)CC1 | 36.1% | 23.9% | 44.9% | 31.6% | 33.8% | 1.58% (active) | 24.3% | 26% | 39% | 69.9% | 55.9% | 19.3% | 15.5% | 62.3% | 40.8% | 8.13% (active) | 33.9% | 7.74% (active) | –
10 | C=CCN=C1NC(=O)/C(=C/c2cc(C(C)(C)C)c(O)c(C(C)(C)C)c2)S1 | 42.1% | 26.9% | 88.8% | 83.6% | 77% | 62.4% | 49.3% | 63.8% | 70.8% | 73.3% | 40.1% | 91% | 67% | 79.4% | 87% | – | 69.4% | 47.4% | 47.8%
11 | O=C(Nc1ccc(Br)c(Cl)c1)c1cc(F)ccc1O | 7.56% (active) | 0.733% (active) | 8.82% (active) | 19.4% | 12.3% | 5.07% (active) | -90.3% (active) | -3.96% (active) | -61.4% (active) | -7.64% (active) | -32.6% (active) | 5.56% (active) | -1.56% (active) | 21.3% | 0.577% (active) | – | 6.75% (active) | -23% (active) | -48.8% (active)
12 | CC(C)C[C@H](NC(=O)Cn1ccc(NCc2ccccc2)cc1=O)B(O)O | 23.5% | -15.2% (active) | 56.9% | 42.2% | 44.6% | 49.2% | -9.84% (active) | 4% (active) | -65.5% (active) | 27.4% | -6.74% (active) | 31.2% | -40.5% (active) | -10.7% (active) | 9.74% (active) | -20.9% (active) | 2.78% (active) | -10.3% (active) | –
13 | NCCSC(c1ccccc1)(c1ccccc1)c1ccccc1 | 24.9% | 0.695% (active) | 12.5% | 53.3% | 14.1% | 19.4% | 11.9% | 29.5% | 25.9% | 43% | 25.6% | 23.7% | 42.7% | 54.6% | 46.2% | 24.1% | 2.43% (active) | 3.39% (active) | –
14 | COc1cc2nc(Cl)nc(NCCO)c2cc1OC | 99% | 110% | 86.1% | 104% | 96.5% | 93.4% | 102% | 108% | 97.7% | 112% | 125% | 104% | 94.8% | 103% | 98.3% | 79.7% | 98.8% | 101% | –
15 | O=C1c2ccccc2C(=O)c2c1oc1oc3c(c(=O)c21)c(=O)n(-c1ccccc1)c1ccccc31 | 66.6% | 84.2% | 31.8% | 27.9% | 21.1% | 34.2% | 17.7% | 13.2% | 43% | 39.4% | 23.1% | 97.7% | 49.2% | 64.2% | 28.5% | – | 17.8% | 16.1% | 69.2%
16 | COc1ccc(-c2nc3sccn3c2-c2ccnc(NCCNS(=O)(=O)c3ccc(C(F)(F)F)cc3)n2)cc1 | 9.19% (active) | 14.5% | 29.5% | 34.2% | 15.4% | 9.86% (active) | -94.1% (active) | 0.0074% (active) | 2.4% (active) | 13.9% | -27.8% (active) | 17.3% | 19% | 30.2% | 3.82% (active) | – | 9.58% (active) | 0.208% (active) | 17%
17 | CCOC(=O)C1=C(C)NC(=O)NC1c1ccc(OCC(=O)N/N=C/c2ccc(Cl)cc2)cc1 (stereo unspecified) | 97.5% | 94.3% | 79.1% | 89.5% | 91.9% | 89% | 97.1% | 87.3% | 98.2% | 105% | 94.3% | 97% | 93.7% | 99% | 96.8% | – | 92.1% | 92.3% | 99.8%
